# Sfp inh = inhibitors of Bacillus subtilis Sfp phosphopantetheinyl transferase | Biochemical Sfp PPTase activity, qHTS | Potency, µM, most hits filed as inhibitors | 310,000 tested, 3.5% active | AID 1490;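 also: the enzyme is Sfp with the accession as filed and its product quenches rhodamine fluorescence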
#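 Fluorescence-quenching assay with 15 nM Sfp, 5 uM rhodamine-CoA and 12.5 uM BHQ-2-labelled ybbR peptide in pH 7.6 Hepes/MgCl2 buffer. Enzyme was pre-incubated with compound for 15 min at room temperature. Rate was taken from the 30-min fluorescence change (525/598 nm).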
# HP1b binding inh = HP1-beta chromodomain-methylated histone interaction inhibition | P83916 | AlphaScreen HP1-beta / biotin-H3K9me3 peptide binding | Potency, µM (highest dose often 114 µM), actives largely listed as inhibitors | 390,000 tested, 0.56% active; also: nearly all actives have a fitted effect of over 70% in size
#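 AlphaScreen: HP1-beta (50 nM) preformed 30 min with biotin-H3(1-18)K9me3 peptide (50 nM) in PBS pH 7.4, 0.01% Tween-20. Compound added for 30 min at RT, then streptavidin donor/nickel chelate acceptor beads (10 ug/mL) for 30 min.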
# BAZ2B inh = blocks human BAZ2B; AlphaScreen BAZ2B-H3K14Ac peptide displacement; 360,000 tested, 4.4% active; Q9UIF8; Potency, µM (highest dose often 114 µM), hits mostly inhibitors; also: nearly all actives have a fitted effect of over 60% in size
#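 Inhibition is scored as reduced AlphaScreen emission. The BAZ2B/b-H3(5-23)K14Ac complex (50 nM each) in PBS pH 7.4, 0.01% Tween-20 meets compound (up to 110 uM) for 30 min at RT before bead addition.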
# G9a block = blocks human histone lysine methyltransferase G9a. Q96KQ7. G9a H3K9 monomethylation, AlphaScreen, 2 h. Potency, µM (highest dose often 102 µM), hits mostly inhibitors. 350,000 tested, 8.8% active. AID 504332; also: nearly all actives have a fitted effect of over 75% in size
#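 G9a (20 nM) preincubated 15 min RT with compounds, then 500 nM biotinylated H3K9 peptide and 20 uM SAM added; 2 h RT reaction. Monomethyl-H3K9 product detected by AlphaScreen with anti-H3K9me1 antibody, streptavidin donor and anti-rabbit IgG acceptor beads.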
# JMJD2A Tudor = inhibitors of human JMJD2A Tudor domain | O75164 | AlphaScreen JMJD2A-Tudor / H3K4me3 peptide binding | Potency, µM (top dose mostly 114 µM), most hits filed as inhibitors | 390,000 tested, 4.4% active | AID 504339; also: nearly all actives have a fitted effect of over 50% in size
# Numbers stand for hits; i = inactive; ? = inconclusive; nt = not tested or not shown; ! = not confirmed by another sample; [ ] = dose if it differs, or a comment. A selection: hits, their analogues and other compounds. The true share with any hit is near 12%. Calls follow the shape of the dose curve; as a rule, active = well fitted curve in the direction sought with a large enough effect; inconclusive = small, poorly fitted or top-dose-only effect, or another doubt; inactive = no such curve, though single readings can be large; an effect the other way counts as inactive or inconclusive.
SMILES,Sfp inh,HP1b binding inh,BAZ2B inh,G9a block,JMJD2A Tudor
O=C(Cc1n[nH]c(=O)c2ccccc12)Nc1ccc(-c2nnc3n2CCCCC3)cc1,i,i,i,i,i
CCCCCc1cc(=O)oc2c(C(CCN3CCCC3)c3ccc4c(c3)OCO4)c(OC)cc(OC)c12 (stereo not drawn),40µM,i,nt,nt,50µM
Cc1c(N=Cc2cc3c(cc2[N+](=O)[O-])OCO3)cccc1[N+](=O)[O-],nt,i,nt,nt,?
Cc1cc(C)n(C(=O)C(C(=O)c2ccccc2)C(C)C)n1 (stereo not drawn),?,i,i,i,i
CCOc1ccc(Oc2ccc(S(=O)(=O)N3CCOCC3)cc2N)cc1,i,i,nt,i,i
FC(F)(F)c1cc(-c2ccco2)nc(N2CCN(Cc3ccccc3)CC2)n1,i,i,i,i[12.7 µM],i
S=C(Nc1cc(Cl)ccc1Cl)Nn1cnnc1,18µM,i,i,7.9µM,i
Cc1cnc(CNc2ncncc2-c2ccccc2C(F)(F)F)cn1,71µM,nt,nt,nt,nt
OC(CNCCc1ccccc1)c1ccccc1 (stereo not drawn),i,i,i,i[12.7 µM],i
COc1ccc(CCNC(=O)CSc2nc(-c3ccco3)cc(C(F)(F)F)n2)cc1,i,i,i,i,i
Cc1ccc(-c2onc(C)c2C)cc1S(=O)(=O)NCc1ccc(N(C)C)cc1,nt,?,35µM,11µM,40µM
Cc1cc(NC(=O)c2c(-c3ccccc3Cl)noc2C)no1,i,i,i,i,i
CCc1ccc(S(=O)(=O)NCc2cn3c(C)csc3n2)s1,i,i,i,?,i
N#CC(C#N)=Cc1cc2ccccc2nc1N1CCCCC1,i,i,40µM,?,?
Cc1cc(NC(=O)COC(=O)C2CCN(S(=O)(=O)c3ccc(Cl)cc3)CC2)no1,i,i,i,i,i
CCc1ccc(CNC(=O)C2CCCN(c3nnc(C)c4c(C)n(-c5ccccc5)nc34)C2)cc1 (stereo not drawn),56µM,i,79µM,?,?
COc1ccc(/C=N/NC(=O)c2c(C)nc3ccc(Cl)cn23)cc1OC,i,i,i,i,i
COc1cc(C(=O)N/N=C/c2sc(=O)n(-c3ccccc3)c2Cl)cc(OC)c1OC,i,i,i,i,i
CCCCC1=CC2=CC(=O)C(C)(OC(=O)c3cnc4ccccc4n3)C(=O)C2=CO1 (stereo not drawn),79µM!,nt,79µM,?,nt
N#C/C(=C\c1cccs1)C(=O)NCc1cccnc1,i,i,i,i,i
CC(C)C[C@@H](CNCC(=O)[C@H](CC(=O)O)NC(=O)c1[nH]cnc1C(=O)N[C@H](CN)CC(C)C)NC(=O)c1nc[nH]c1C(=O)N[C@@H](Cc1ccccc1)C(=O)O,nt,i,nt,nt,50µM
Cc1cccn2c(=O)c(/C=C(\C#N)S(=O)(=O)c3ccccc3)c(N3CCN(C)CC3)nc12,i,i,i,?,i
O=c1c2c([N+](=O)[O-])cc([N+](=O)[O-])cc2sn1-c1ccc(Br)cc1,8.91µM,7.94µM,5.01µM,1.41µM,17.8µM
Cc1cccc(C)c1NC(=O)N1CCCC1C(=O)Nc1ccc(-n2cnnn2)cc1 (stereo not drawn),i,i,i,i,i
Cc1cc(=O)[nH]c(N=N/C(=N/Nc2ccc(O)cc2)c2ccccc2)n1,i,?,10µM,0.56µM,56µM
SMILES,Sfp inh,HP1b binding inh,BAZ2B inh,G9a block,JMJD2A Tudor
C=CCc1cc(OC)ccc1OCCN1CC(C)OC(C)C1 (stereo not drawn),56µM,?,28µM,7.1µM,5µM
COCCn1c(=S)[nH]c2cc(C(=O)N3CCCC(C)C3)ccc2c1=O (stereo not drawn),i,i,i,nt,i
CCOC(=O)c1c(NC(=O)CSc2ncccn2)sc2c1CCN(Cc1ccccc1)C2,i,i,?,?,22.4µM
CC1(C)CC(=O)C(CC2=C(O)CC(C)(C)CC2=O)=C(O)C1,?,i,i,4.5µM,i
CC(C)C[C@H]1CNC(=S)N1CC1CCCN1C[C@H](CC(C)C)N1C[C@H](Cc2ccc(O)cc2)N(CC2CCCCC2)C1=S (stereo partly drawn),nt,i,nt,nt,?
CC[N+](CC)(CC)CCCCOc1ccc2c(c1)C(=O)c1cc(OCCCC[N+](CC)(CC)CC)ccc1-2,i,i,i,?,35µM
CCCc1ccc(S(=O)(=O)N2CCN(C(C)C(=O)NCc3ccccc3)CC2)cc1 (stereo not drawn),nt,i,i,56µM,i
O=C(COC(=O)c1cc(F)cc(F)c1)Nc1cccnc1Cl,i,i,i,i,i

# Screens deposited in PubChem by National Center for Advancing Translational Sciences (NCATS).
